# In PubChem BioAssay:
# Values without a mark were called inactive. For some of these results: Results with a measured potency or affinity are listed apart. Active and inactive are the calls of the source. Unless noted, no rule for the calls is given here.
# Key:
# [1] = antimalarial activity against Dd2 strain (AID 2302;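 active = growth inhibition above 50% at the single 2 µM test dose, taken to imply half-maximal potency below 2 µM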;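 also: 0% = DMSO untreated growth and 100% = chloroquine plus artemisinin killed control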); conditions: P. falciparum Dd2 in RBCs, LDH growth readout, 72 h; at 2 µM; active compounds read high
# [2] = human hepatoma cell viability loss – ATP luminescence, cytotoxicity control for P. falciparum antimalarial project, primary screen (AID 2303;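 active = inhibition above 50%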;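 also: 0% = DMSO wells and 100% = digitonin-killed cells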); conditions: HepG2 viability, 24-48 h, at 10 µM, active compounds read high
# [3] = target: L-lactate dehydrogenase (Plasmodium falciparum (isolate CDC / Honduras)) (UniProt Q27743); test: PfLDH activity inhibition – cell lysate, 3D7 strain, counter-screen for P. falciparum growth inhibition project (AID 2304);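 also: 0% = vehicle and 100% = reference inhibitor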; conditions: P. falciparum 3D7 crude extract, LDH APAD/NBT absorbance; at 2 µM; active compounds read high
# Sequence of L-lactate dehydrogenase (Plasmodium falciparum (isolate CDC / Honduras)) (Q27743 whole entry, looked up): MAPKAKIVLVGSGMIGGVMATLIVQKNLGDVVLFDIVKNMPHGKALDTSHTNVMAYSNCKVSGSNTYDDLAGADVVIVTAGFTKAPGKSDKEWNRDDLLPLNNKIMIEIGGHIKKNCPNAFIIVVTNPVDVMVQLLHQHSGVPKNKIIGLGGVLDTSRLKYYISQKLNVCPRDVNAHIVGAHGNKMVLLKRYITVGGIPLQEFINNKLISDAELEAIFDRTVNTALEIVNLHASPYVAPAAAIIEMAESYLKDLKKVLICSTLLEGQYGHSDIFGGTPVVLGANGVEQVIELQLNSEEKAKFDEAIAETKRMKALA
# [4] = inhibition of 3D7 malaria parasite growth – strain 3D7 (AID 2306);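 also: 0% = DMSO wells and 100% = chloroquine plus artemisinin control wells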; conditions: P. falciparum 3D7 erythrocytic growth, LDH absorbance, 72 h; at 2 µM; active compounds read high
# [5] = target: Calcium-dependent protein kinase 1 (Plasmodium falciparum (isolate 3D7)) (UniProt P62344); test: PfCDPK1 kinase inhibitors, biochemical, TCAMS library (AID 1159585; cut-off not given, nearly all actives have IC50 up to about 0.98 µM;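 also: inhibitors leave more ATP so luminescence rises with inhibition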); conditions: recombinant PfCDPK1, Kinase-Glo ATP depletion luminescence
# Sequence of Calcium-dependent protein kinase 1 (Plasmodium falciparum (isolate 3D7)) (P62344 whole entry, looked up): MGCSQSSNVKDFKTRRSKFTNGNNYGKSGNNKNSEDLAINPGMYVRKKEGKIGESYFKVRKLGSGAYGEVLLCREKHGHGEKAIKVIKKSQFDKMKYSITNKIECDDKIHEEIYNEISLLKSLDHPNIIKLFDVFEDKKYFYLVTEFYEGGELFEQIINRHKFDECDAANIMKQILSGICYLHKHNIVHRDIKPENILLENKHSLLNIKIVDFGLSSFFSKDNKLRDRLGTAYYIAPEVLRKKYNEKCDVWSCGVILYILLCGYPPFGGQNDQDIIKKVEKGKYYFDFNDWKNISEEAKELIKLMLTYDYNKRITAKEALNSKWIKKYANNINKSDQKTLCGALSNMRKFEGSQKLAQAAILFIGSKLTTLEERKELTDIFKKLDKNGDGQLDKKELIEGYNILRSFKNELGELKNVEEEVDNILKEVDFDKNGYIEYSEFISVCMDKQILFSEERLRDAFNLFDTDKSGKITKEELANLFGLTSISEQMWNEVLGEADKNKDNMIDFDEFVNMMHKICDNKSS
# [6] = target: Plasmodium falciparum protein kinase 6 (PK6, PF3D7_1337100) (UniProt Q8IDW1); test: PfPK6 kinase inhibitors, biochemical, TCAMS library (AID 1159586); conditions: recombinant PfPK6, Kinase-Glo ATP depletion luminescence
# Sequence of Plasmodium falciparum protein kinase 6 (PK6, PF3D7_1337100) (Q8IDW1 1-305): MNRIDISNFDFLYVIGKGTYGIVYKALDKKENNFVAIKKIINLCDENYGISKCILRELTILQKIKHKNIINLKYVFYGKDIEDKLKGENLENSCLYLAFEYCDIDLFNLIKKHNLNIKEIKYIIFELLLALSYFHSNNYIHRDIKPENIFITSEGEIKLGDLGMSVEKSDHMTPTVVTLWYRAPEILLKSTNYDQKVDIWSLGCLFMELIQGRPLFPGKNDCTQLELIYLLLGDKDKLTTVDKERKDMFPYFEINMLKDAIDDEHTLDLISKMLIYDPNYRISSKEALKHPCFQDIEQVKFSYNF
# [7] = target: Protein kinase 7 (PK7), Plasmodium falciparum 3D7 (PF3D7_0213400) (UniProt Q7YTF7); test: inhibition of Plasmodium PK7 catalytic activity – biochemical, TCAMS antimalarial set, Kinase-Glo luminescence (AID 1159587); conditions: recombinant PfPK7, Kinase-Glo ATP depletion luminescence
# Sequence of Protein kinase 7 (PK7), Plasmodium falciparum 3D7 (PF3D7_0213400) (Q7YTF7 1-343): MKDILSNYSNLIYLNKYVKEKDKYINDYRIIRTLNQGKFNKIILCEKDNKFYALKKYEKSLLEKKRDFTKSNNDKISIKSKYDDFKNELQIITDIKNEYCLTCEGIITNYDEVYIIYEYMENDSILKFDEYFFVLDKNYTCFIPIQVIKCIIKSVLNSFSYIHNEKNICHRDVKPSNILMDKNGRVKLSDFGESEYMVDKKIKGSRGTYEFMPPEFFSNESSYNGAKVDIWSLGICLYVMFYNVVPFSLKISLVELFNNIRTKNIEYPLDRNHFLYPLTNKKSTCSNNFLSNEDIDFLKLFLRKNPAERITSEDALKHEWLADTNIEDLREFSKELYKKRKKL
# [8] = target: Calcium-dependent protein kinase 4 (Plasmodium falciparum (isolate 3D7)) (UniProt Q8IBS5); test: PfCDPK4 kinase inhibitors, biochemical, TCAMS library (AID 1159588; cut-off not given, nearly all actives have IC50 up to about 0.91 µM); conditions: recombinant PfCDPK4, Kinase-Glo ATP depletion luminescence
# Sequence of Calcium-dependent protein kinase 4 (Plasmodium falciparum (isolate 3D7)) (Q8IBS5 whole entry, looked up): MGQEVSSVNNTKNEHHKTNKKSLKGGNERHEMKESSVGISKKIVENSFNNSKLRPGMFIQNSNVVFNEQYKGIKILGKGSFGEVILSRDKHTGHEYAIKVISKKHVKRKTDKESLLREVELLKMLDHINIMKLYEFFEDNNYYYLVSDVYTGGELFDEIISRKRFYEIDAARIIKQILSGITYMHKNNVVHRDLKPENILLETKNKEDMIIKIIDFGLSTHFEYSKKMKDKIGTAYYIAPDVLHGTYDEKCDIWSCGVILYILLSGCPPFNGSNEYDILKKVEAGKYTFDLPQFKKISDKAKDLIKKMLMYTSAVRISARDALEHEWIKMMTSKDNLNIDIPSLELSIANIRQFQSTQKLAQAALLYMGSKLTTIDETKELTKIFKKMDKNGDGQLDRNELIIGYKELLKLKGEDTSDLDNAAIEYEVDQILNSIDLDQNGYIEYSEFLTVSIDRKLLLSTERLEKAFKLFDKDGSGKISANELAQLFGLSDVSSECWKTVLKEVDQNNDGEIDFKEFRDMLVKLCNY
SMILES,growth inhibition [1],inhibition [2],inhibition [3] [%],growth inhibition [4],outcome [5],outcome [6],outcome [7],outcome [8]
CCNc1cc(C(=O)N[C@@H](Cc2ccccc2)[C@H](O)CN[C@H](C)c2ccccc2)cc(N2CCCC2=O)c1,99% (active),-1%,6,97% (active),inactive,inactive,inactive,inactive
Cc1ncsc1CCN1C(=O)CC2(C1=O)C(=O)N(Cc1ccccc1)c1ccc(Cl)cc12 (stereo not given),46%,0%,1,86% (active),inactive,inactive,inactive,inactive
Cc1cc(C(=O)CN2C(=O)NC3(CCOc4ccccc43)C2=O)c(C)n1Cc1ccc(F)cc1 (stereo not given),84% (active),1%,0,95% (active),inactive,inactive,inactive,inactive
CC(C)c1nc2c(N)nc(N)nc2nc1N,-1%,64% (active),2,84% (active),inactive,inactive,inactive,inactive
CCOc1ccc(/C=C/C(=O)Nc2cccc3c2CCN(C)C3)cc1,3%,-2%,0,92% (active),inactive,inactive,inactive,inactive
NC(=O)c1cnc2ccc(-c3cncs3)cc2c1Nc1ccc(F)c(Cl)c1,99% (active),3%,6,97% (active),inactive,inactive,inactive,inactive
CCC(NCc1ccc(-c2cncc(C(=O)NCC(C)C)c2)cc1)c1ccccc1 (stereo not given),8%,14%,2,86% (active),inactive,inactive,inactive,inactive
OC(c1ccc(Cl)cc1)(c1ccc(Cl)cc1)C(c1ccc(Cl)cc1)n1ccnc1 (stereo not given),100% (active),15%,-3,101% (active),inactive,inactive,inactive,inactive
O=C(Cn1c(CCc2cccc(F)c2F)cc(=O)c2cccnc21)N(CCCn1ccnc1)Cc1ccc(-c2ccc(C(F)(F)F)cc2)cc1,47%,38%,-3,96% (active),inactive,inactive,inactive,inactive
N#Cc1ccc(-n2cc(C(=O)Nc3ccc4c(c3)CCN(C3CCC3)CC4)c(C(F)(F)F)n2)cc1,99% (active),37%,-2,102% (active),inactive,inactive,inactive,inactive
Cc1ccccc1C1CCN(C2CCC(NC(=O)C3=Cc4ccccc4OC3)CC2)CC1 (stereo not given),15%,26%,-4,91% (active),inactive,inactive,inactive,inactive
CC(C)(C)c1ccc(CN2CCC(CNC(=O)c3cc(-c4ccccc4C(F)(F)F)cs3)C2)cc1 (stereo not given),11%,61% (active),-3,92% (active),inactive,inactive,inactive,inactive
COc1ccc(CN2CCCC(OC(c3ccc(F)cc3)c3ccc(F)cc3)C2)c(O)c1 (stereo not given),99% (active),16%,0,100% (active),inactive,inactive,inactive,inactive
Clc1ccc2c(NCc3ccccc3)ccnc2c1,100% (active),40%,1,101% (active),inactive,inactive,inactive,inactive
Cc1nc(N)nc(N)c1OCc1cccc2c1ccc1ccccc12,16%,54% (active),1,95% (active),inactive,inactive,inactive,inactive
COc1ccc2ncc(F)c(CCN3CCC(NCc4cc(F)c5c(c4)OCCO5)CC3)c2n1,67% (active),15%,-5,100% (active),inactive,inactive,inactive,inactive
Cc1ccc(NC(=O)c2ccnc(N3CCN(c4ccncc4)CC3)c2)cc1F,12%,43%,-2,94% (active),inactive,inactive,inactive,inactive
C=CCN(c1ccc(OC)cc1)S(=O)(=O)c1ccc(Cl)c(C(=O)Nc2cccc(C#N)c2)c1,73% (active),6%,6,96% (active),inactive,inactive,inactive,inactive
CCCc1cc(OC)c(C[C@H]2c3cc(O)c(Cl)cc3CCN2C)cc1OC,98% (active),-3%,-6,97% (active),inactive,inactive,inactive,inactive
COc1ccc(CNCCCCCNCc2ccc(Cl)c(Cl)c2)cc1Cl,43%,42%,0,98% (active),inactive,inactive,inactive,inactive
